Pol eta inh – blocks human DNA polymerase eta activity; actives 1.2% (n = 390,000); Potency, µM (titrated, usually from 114 µM), actives largely listed as inhibitors; recombinant Pol eta, fluorescent DNA replication assay
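Pol eta (10 nM) was preincubated with compounds for 15 min at room temperature, after which fluorescent replication substrate (50 nM final) was added to start the reaction. Fluorescence was read kinetically at 0 and 10 min.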
FEN1 inh – human FEN1 inhibition; P39748; Potency, µM (top dose mostly 114 µM), actives largely listed as inhibitors; Recombinant FEN1 flap cleavage, fluorescence, 15 min; actives 0.35% (n = 390,000); also: nearly all actives have a fitted effect of over 65% in size
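Nuclease activity of 10 nM FEN1 was measured after 15 min of room-temperature exposure to titrated compounds, by adding 50 nM flap substrate and reading plates at 0 and 15 min.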
Pol beta inh – blocks human DNA polymerase beta activity; P06746; Pol beta primer extension/strand displacement, fluorescence kinetic; Potency, µM (titrated, usually from 114 µM), usual class: inhibitors; actives 1.3% (n = 340,000); AID 485314
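Values derive from four-parameter Hill fits of normalized kinetic data: reads at 0 and 10 min following addition of 50 nM substrate to 10 nM Pol beta preincubated 15 min with compound.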
WRN inhibitor – inhibitors of human WRN helicase | Q14191 | WRN helicase unwinding, fluorescent forked duplex, kinetic | Potency, µM (doses to about 114 µM), hits mostly inhibitors | actives 0.46% (n = 360,000) | AID 651768; also: nearly all actives have a fitted effect of over 55% in size
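Enzyme (20 nM final) and test compound sit together 15 min at room temperature before substrate addition. Substrate is a single-forked duplex oligonucleotide (100 nM) labelled with fluorophore and quencher, with 2 mM ATP; helicase unwinding raises red fluorescence, read kinetically.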
Pol iota inh – inhibitors of human DNA polymerase iota; Q9UNA4; Pol iota fluorescent replication assay, 10 min; Potency, µM (top dose mostly 115 µM), usual class: inhibitors; actives 1% (n = 390,000); AID 588590
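Pol iota at 10 nM preincubated 15 min with compounds at room temperature; reaction started with fluorescent substrate, 50 nM final. Fluorescence read kinetically at 0 and 10 min; buffer-only wells as negative control.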
POLK inh – DNA polymerase kappa (human) inhibition; AID 588579; Potency, µM (doses to about 107 µM), hits mostly inhibitors; Q9UBT6; actives 0.53% (n = 400,000); purified Pol kappa, fluorescent DNA synthesis assay, 10 min
Target sequence (Q9UBT6 whole entry, looked up): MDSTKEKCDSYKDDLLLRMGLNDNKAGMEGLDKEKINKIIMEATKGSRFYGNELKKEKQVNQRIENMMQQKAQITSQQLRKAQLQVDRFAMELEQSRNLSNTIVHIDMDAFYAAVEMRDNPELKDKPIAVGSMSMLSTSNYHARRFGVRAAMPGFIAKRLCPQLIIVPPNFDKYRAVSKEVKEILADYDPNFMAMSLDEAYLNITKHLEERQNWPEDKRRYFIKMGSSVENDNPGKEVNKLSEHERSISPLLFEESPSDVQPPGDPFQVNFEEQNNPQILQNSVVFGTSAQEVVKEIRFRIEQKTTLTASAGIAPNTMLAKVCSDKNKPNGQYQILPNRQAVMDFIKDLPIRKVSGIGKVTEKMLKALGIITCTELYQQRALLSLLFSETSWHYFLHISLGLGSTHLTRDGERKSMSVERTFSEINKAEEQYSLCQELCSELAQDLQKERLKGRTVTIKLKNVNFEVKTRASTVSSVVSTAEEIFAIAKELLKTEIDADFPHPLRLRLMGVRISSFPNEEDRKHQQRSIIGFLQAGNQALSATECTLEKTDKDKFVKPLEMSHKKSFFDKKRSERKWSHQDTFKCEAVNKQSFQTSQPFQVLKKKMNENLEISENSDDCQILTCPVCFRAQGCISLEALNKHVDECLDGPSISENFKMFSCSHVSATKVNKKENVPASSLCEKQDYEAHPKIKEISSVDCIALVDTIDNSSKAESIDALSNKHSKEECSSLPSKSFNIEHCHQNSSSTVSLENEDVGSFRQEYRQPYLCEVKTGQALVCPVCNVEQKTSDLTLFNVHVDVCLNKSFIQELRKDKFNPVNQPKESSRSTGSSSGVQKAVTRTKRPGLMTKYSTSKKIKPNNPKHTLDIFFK
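10 nM Pol kappa was preincubated with compounds for 15 min at room temperature. Reaction started with 50 nM (final) substrate. Fluorescence read kinetically at 0 and 10 min.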
Large screens that a line does not name were inactive. Most compounds without a hit are left out; they make up all but 2.4% or so of the library. Calls follow the shape of the dose curve; as a rule, active = well fitted curve in the direction sought with a large enough effect; inconclusive = small, poorly fitted or top-dose-only effect, or another doubt; inactive = no such curve, though single readings can be large; an effect the other way counts as inactive or inconclusive.

COc1ccc(N(CC(C)C)S(=O)(=O)c2nnc(NC(=O)c3ccco3)s2)cc1	Pol eta inh 79µM, Pol iota inh inconclusive
COc1ccc(Cl)cc1NC(=O)c1c(NCc2ccc(C)o2)sc2c1CCC(C)C2 (configuration not stated)	none (no result: WRN inhibitor)
O=c1c2ccccc2nc(COc2ccccc2)n1/N=C/c1ccc(O)c(O)c1	Pol eta inh 31.6µM, Pol beta inh inconclusive, WRN inhibitor inconclusive, Pol iota inh inconclusive, POLK inh inconclusive
COc1cccc(NC(=O)CN(C)C(=O)CCc2nc3sc4c(c3c(=O)[nH]2)CCCC4)c1	Pol eta inh 22µM, Pol beta inh 35µM, WRN inhibitor inconclusive, Pol iota inh 28µM
CC(C)(C)OC(=O)N1CCC(c2c(C(=O)NCCN3CCC(Cc4ccccc4)CC3)cnn2-c2cccc(Cl)c2)CC1	none (no result: WRN inhibitor)
COc1ccc(N=C2S/C(=C\c3ccc(OCC(=O)O)cc3)C(=O)N2CCc2c[nH]c3ccccc23)cc1	Pol beta inh 3.98µM, WRN inhibitor inconclusive, Pol iota inh inconclusive, POLK inh 15.8µM
CCOCc1nnc(NC(=O)c2ccco2)s1	none
Cc1ccc(NC(=O)Nc2ccc3c(c2)CCC3)cc1	Pol beta inh inconclusive
O=C(OCc1cc(=O)n2c(n1)sc1ccccc12)c1cccc(O)c1	Pol eta inh inconclusive, Pol beta inh 22µM, WRN inhibitor inconclusive, Pol iota inh 45µM, POLK inh 50µM
Cc1ccc(-n2nc3ccc(NC(=O)c4ccco4)cc3n2)cc1	Pol eta inh inconclusive, Pol beta inh 25.1µM, Pol iota inh inconclusive
COc1ccc(C(C)(C)C)cc1NC(=O)COC(=O)c1ccc([N+](=O)[O-])o1	FEN1 inh 25.1µM, Pol iota inh inconclusive
CCOC(=O)C1=C(O)c2ccccc2C(=O)/C1=C\c1ccc(C)cc1	Pol eta inh inconclusive, FEN1 inh 50µM, WRN inhibitor 45µM, Pol iota inh inconclusive
Cc1nn(CCCC(=O)NCc2ccc(F)cc2)c(C)c1[N+](=O)[O-]	Pol beta inh inconclusive
O=C(COc1ccc(S(=O)(=O)N2CCCC2)cc1)NCc1ccco1	Pol eta inh inconclusive, Pol beta inh inconclusive, Pol iota inh inconclusive
COc1cccc(/C=N/NC(=O)c2ccc(COc3ccc(Cl)cc3Cl)o2)c1	none
COc1ccccc1N1CC(C(=O)Nc2ccc(S(=O)(=O)N3CCCC3)cc2)CC1=O (configuration not stated)	Pol iota inh inconclusive (no result: Pol beta inh)
Cc1ccc(C)c(OCCn2ccnc2)c1	Pol eta inh 32µM, Pol beta inh 10µM, Pol iota inh 40µM, POLK inh 79µM
CCc1cccc2c(C(O)c3c[nH]c4ccccc34)c[nH]c12 (configuration not stated)	none (no result: Pol eta inh, Pol beta inh, WRN inhibitor)
Cc1ccc(C)c(NC(=O)Cn2c(=O)n(Cc3cccs3)c(=O)c3cccnc32)c1	none (no result: WRN inhibitor)
Cc1cc2oc(C(=O)NCCc3ccc(S(N)(=O)=O)cc3)c(C)c2cc1C	FEN1 inh inconclusive, Pol beta inh 5.62µM, Pol iota inh 25.1µM
COc1cccc(/C(O)=C/c2nc3ccc(C(=O)NCCc4cccc(C)c4)cc3[nH]c2=O)c1	WRN inhibitor 70.8µM
O=C(NCCOCCn1c(=O)oc2ccccc21)Nc1ccc(F)cc1	none (no result: WRN inhibitor)
CCOc1ccc(S(=O)(=O)N(C)c2ccc(OCC(=O)Nc3nccs3)cc2)cc1	none
Cc1ccc(C2C(C#N)=C(N)Oc3n[nH]c(-c4cccs4)c32)cc1 (configuration not stated)	none
O=C(CSc1ncccn1)N1CCCc2ccccc21	none
CC(C)NC(=O)Nc1ccc2c(c1)C(=O)N([C@H](C)CO)C[C@H](C)[C@@H](CN(C)Cc1ccc(C(F)(F)F)cc1)OCCCC[C@H](C)O2	none (no result: FEN1 inh, Pol beta inh, Pol iota inh, POLK inh)
O=C(O)c1cc(-c2ccco2)[nH]n1	Pol eta inh inconclusive, Pol beta inh 28.2µM
Cc1cc(C)n(CCc2nc3c4ccccc4nc(N4CCN(c5ccccc5F)CC4)n3n2)n1	none (no result: WRN inhibitor)
O=c1/c(=C\c2cccn2-c2ccccc2)sc2nc3ccccc3n12	none

Screening results (PubChem BioAssay)
